# Experimental data published in PubChem BioAssay.
# The source made the active and inactive calls.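 The calls were made as follows: active = visual image review flags a hit and inhibition of aggregation exceeds 20%; inconclusive = visual hit but inhibition at or below 20%; inactive = no hit on visual image review.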
# Experiment: inhibitors of mutant huntingtin aggregation, primary screen, imaging, exon1htt(103Q)mCFP cells, high-content imaging (AID 483);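 also: compound exposure lasted 3 days before fixation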;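 as to nuclei count: percent of the per-plate median nuclei count of sample wells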
# Settings: exon1htt(103Q)mCFP cell line, aggregate imaging, at 2 µM; inhibition of aggregation: stronger effect = higher value; nuclei count: measured here: cell count, toxicity
SMILES,inhibition of aggregation,nuclei count
Cn1c(SCC(=O)c2ccc(-c3ccccc3)cc2)nnc1-c1ccco1,5.3% (inactive),67.6%
Cc1ccccc1NC(=O)CSc1nnc(Cc2cccn2C)n1-c1ccc(F)cc1,0% (inactive),98.8%
CC(=O)N1CCc2c(sc(NC(=O)c3ccc(S(=O)(=O)N(C)C)cc3)c2C#N)C1,18.5% (inactive),87.4%
Cc1c(NC(=O)c2nn(C)c(=O)c3ccccc23)c(=O)n(-c2ccccc2)n1C,-1.2% (inactive),98.9%
CCOC(=O)C1C(=O)N(C(=O)c2ccc(OC)cc2)CC1c1ccccc1 (stereo not given),-7.4% (inactive),99%
C=CCSc1nnc(-c2cccnc2)o1,13.3% (inactive),94.4%
O=C(CCCn1c(=S)[nH]c2cc3c(cc2c1=O)OCO3)N1CCN(c2ccccc2F)CC1,-7.6% (inactive),99.5%
COc1ccc(OCC(=O)Nc2ccc(N3CCOCC3)c(Cl)c2)cc1,-18.9% (inactive),101%
CCNc1ccc2c(Cl)cc(=O)oc2c1,25.1% (inactive),72.6%
Cc1cc(Br)ccc1NC(=O)CCN1C(=O)c2ccncc2C1=O,-19.7% (inactive),96.6%
CC(=O)Nc1ccc(S(=O)(=O)N2CCN(C(=O)CCC3CCCC3)CC2)cc1,-12.8% (inactive),96.2%
Cc1ccccc1NC(=O)C1CCCN(S(=O)(=O)c2cccc3cccnc23)C1 (stereo not given),21% (inactive),71.1%
C(#Cc1ccccc1)Cn1nnc2ccccc21,11.6% (inactive),73.2%
COc1ccccc1N1CCN(C/C(O)=C(\C#N)c2nc(-c3ccccc3)cs2)CC1,-1.4% (inactive),114%
Cn1c(CN2CCOCC2)nnc1SCC(=O)NCCc1ccccc1,0.2% (inactive),118%
Nc1nc(CSc2nc3ccccc3[nH]2)nc(N2CCOCC2)n1,-0.7% (inactive),87.9%
CN1CCN(c2nc(-c3ccncc3)nc3ccccc23)CC1,-19.7% (inactive),51.3%
Cc1cc(=O)[nH]c(SCC(=O)NCc2ccco2)n1,0% (inactive),95.2%
COc1ccc(NC(=O)NCCN2C(=O)C3C4C=CC(C4)C3C2=O)cc1 (stereo not given),0.8% (inactive),75.5%
CCC(=O)c1ccc(OCC(O)CN2CCN(S(=O)(=O)N3CCCCC3)CC2)cc1 (stereo not given),-4.1% (inactive),102%

SMILES,inhibition of aggregation,nuclei count
O=C(c1cccs1)N(Cc1ccco1)Cc1cc2ccccc2[nH]c1=O,-7.1% (inactive),107%
COc1cccc(NC(=O)C2CCN(c3ncccn3)CC2)c1,-8.1% (inactive),94.4%
CC(=O)Nc1ccc(-c2nn[nH]n2)cc1Cl,-3% (inactive),69.9%
COc1cccc(N(C(=O)c2ccco2)C(C(=O)NC2CCCC2)c2ccc(N(C)C)cc2)c1 (stereo not given),-38.4% (inactive),98.6%
CCN(CC)C(=O)C1CCC(CNS(=O)(=O)c2cccc3cccnc23)CC1 (stereo not given),-8.4% (inactive),94.4%
COc1ccc(C(=O)COC(=O)CCn2nnc(-c3cccs3)n2)cc1,20% (inactive),78.6%
Fc1cccc(-c2cc3nc4c(c(N5CCN(c6cnccn6)CC5)n3n2)CCCC4)c1,-5.2% (inactive),101%
Cc1ccc(Nc2cc(C)nc3ncnn23)c(Cl)c1,-2.9% (inactive),69.8%
O=C1CCC(c2ccccc2)N1C(=O)c1cccnc1 (stereo not given),-4.3% (inactive),98%
CC1CCc2c(sc3c2C2=NS(=O)(=O)CCN2C=N3)C1 (stereo not given),2.7% (inactive),87.1%
CCn1c(SCc2nc(-c3cccs3)no2)nnc1-c1c[nH]c2ccccc12,1.2% (inactive),82.9%
CC(CN1CCCCC1)OC(=O)c1ccc2c(c1)OCO2 (stereo not given),27.4% (inactive),70.8%
CN1CCN(S(=O)(=O)c2ccc(NC(=O)Nc3cccc(Cl)c3)cc2)CC1,-4.4% (inactive),91.8%
CCC(C)OC(=O)c1[nH]c2c(c1C)C(=O)CC(c1ccc(N(C)C)cc1)C2 (stereo not given),-40.7% (inactive),108%
COc1cccc(C=Nc2ccc3c(c2)OCCO3)c1O,9% (inactive),97.3%
O=C(Cn1ncc2c1-c1ccccc1OC2)Nc1ccc(Cl)cn1,-7.1% (inactive),114%
CCOC(=O)c1c(C)n(C)c2c(C)cc(O)c(OC(C)=O)c12,-6.8% (inactive),96.7%
COc1ccccc1CCNC(=O)C1CCCO1 (stereo not given),-27.9% (inactive),118%
CCCSc1nnc2nc3c(nn12)c1ccccc1n3C,-6.3% (inactive),109%
CCN(CCNC(=O)C1CCN(S(=O)(=O)c2cccc3cccnc23)CC1)c1ccccc1,-11% (inactive),112%
